# CtBP-E1A inh: qHTS Assay for Inhibitors of the CtBP/E1A Interaction; CtBP / adenovirus E1A interaction (AlphaScreen); AlphaScreen GST-E1A/His-CtBP binding, 1536-well; stronger effect = lower value; activity change, % (no concentration beside the values); 340,000 compounds, 0.49% hits; AID 651724, 2012; in the data active means activity change below about -65%; inconclusive means mostly about -30% to -63%
#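 Steps: dispense buffer (Tris pH 8.0, NaCl 300 mM, TCEP 1 mM, BSA, Tween 20); add 5X protein mix (GST-E1A, His-CtBP, 125 nM each); pin 23 nL compound; 2 h at 37 °C, dark; add 5X beads (50 ug/mL); 1 h; read.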
# Six1-Eya2 blk: qHTS Assay for Inhibitors of the Six1/Eya2 Interaction; AlphaScreen GST-Six1/His-Eya2 binding, biochemical; stronger effect = lower value; activity change, % (test concentration not listed); 360,000 compounds, 0.56% hits; in the data active means activity change below about -65%; inconclusive means mostly about -30% to -63%
#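 Homogeneous AlphaScreen proximity assay pairing GST-Six1 with His-tagged Eya2 (added as 5X mix: 250 nM and 500 nM) in 50 mM Tris pH 8.0, 300 mM NaCl, 1 mM TCEP. Glutathione donor and nickel acceptor beads; 1 h, 37 °C, dark.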
# RORgamma inh: qHTS for inhibitors of ROR gamma transcriptional activity; Nuclear receptor ROR-gamma (Mus musculus), P51450; Potency, µM (doses to about 53.6 µM), inactives show at the top dose activity change, negative = inhibition, usual class: inhibitors; 310,000 compounds, 5.4% hits; Drosophila S2 Gal4-RORgamma UAS-luciferase reporter, 20 h; further: potency means the concentration at half of the fitted maximal effect; nearly all actives have a fitted effect of over 60% in size
#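 Stable Schneider cell line, Gal4 DNA-binding domain fused to ROR gamma, UAS-luciferase. Cmpd 1 hr RT → CuSO4 700 uM final → 20 hr RT → luciferase reagent 10 min → luminescence.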
# PKM2 act: qHTS Assay for Activators of Human Muscle isoform 2 Pyruvate Kinase; Pyruvate kinase PKM (Homo sapiens), P14618; purified PKM2, Kinase-Glo ATP luminescence, activation; response scale: 0% is enzyme alone, no compound; Potency, µM (highest dose often 57.5 µM), without a hit: at the top dose activation, actives largely listed as activators; 260,000 compounds, 0.34% hits; further: potency means the concentration at half of the fitted maximal effect; nearly all actives have a fitted effect of over 55% in size
# Target sequence (P14618 whole entry, looked up, canonical isoform): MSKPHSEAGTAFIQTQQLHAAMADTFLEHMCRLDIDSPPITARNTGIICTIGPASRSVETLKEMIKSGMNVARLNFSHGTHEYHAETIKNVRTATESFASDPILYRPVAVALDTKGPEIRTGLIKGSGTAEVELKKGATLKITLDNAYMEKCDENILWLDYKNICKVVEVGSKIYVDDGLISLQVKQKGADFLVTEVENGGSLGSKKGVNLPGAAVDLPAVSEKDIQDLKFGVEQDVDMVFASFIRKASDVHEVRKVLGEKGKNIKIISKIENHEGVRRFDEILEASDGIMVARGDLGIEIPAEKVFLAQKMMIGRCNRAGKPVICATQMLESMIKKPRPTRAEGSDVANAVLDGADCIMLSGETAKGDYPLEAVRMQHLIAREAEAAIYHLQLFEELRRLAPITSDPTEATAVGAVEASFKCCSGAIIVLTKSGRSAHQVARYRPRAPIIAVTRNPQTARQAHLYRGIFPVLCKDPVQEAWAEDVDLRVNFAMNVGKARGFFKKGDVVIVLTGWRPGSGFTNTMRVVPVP
#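 hPK-M2, >95% pure; 0.1 mM ADP / 0.5 mM PEP final; imidazole pH7.2 buffer w/ 7 mM MgCl2, 50 mM KCl; 1 h RT; Kinase-Glo lum. Intermediate enzyme activity for dual inhibitor/activator qHTS.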
# Gal4-VP16 FLuc: VP16 counterscreen qHTS for inhibitors of ROR gamma transcriptional activity. Drosophila S2 Gal4-VP16 UAS-luciferase, luminescence, 20 h. Potency, µM (series often up to 53.6 µM), inactives show at the top dose activity, negative = inhibition, usual class: inhibitors. 310,000 compounds, 3.5% hits;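 further: Gal4-VP16 expression switched on by copper sulfate through the metallothionein promoter; potency means the concentration at half of the fitted maximal effect; nearly all actives have a fitted effect of over 50% in size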
# * = called active by the depositor; u = inconclusive; x = not tested or not shown; [ ] = another dose, or the depositor's remark. This is a sample that favours compounds with a hit; in the whole collection about 5.6% have one here. Unless noted, the call rests on the fitted dose curve; in most records, active means well fitted curve in the direction sought with a large enough effect; inconclusive means small, poorly fitted or top-dose-only effect, or another doubt; inactive means no such curve, though single readings can be large; an effect the other way counts as inactive or inconclusive. On the % scale 0 is the no-effect control and ±100 the full control effect.
SMILES,CtBP-E1A inh,Six1-Eya2 blk,RORgamma inh,PKM2 act,Gal4-VP16 FLuc
O=C1c2ccccc2C(=O)C1c1ccc(Cl)cc1,11,3,0%,-9%,12%
Cc1nc2c(=O)n(C)c(=O)n(C)c2nc1Cl,10,-24,u,0%,7.1µM*
O=C(/C=C/c1ccccc1)NC(=S)Nc1cccnc1,1,3,7.1µM*,-1%,-6%
C=C1C(=O)OC2CC1C(O)CC(C)=CCCC(C)=CC(O)CC2C (stereo not drawn),11,4,x,x,x
CCOC(=O)N/N=C/c1ccccc1-c1cc(OC)ccc1OC,x,x,-4%,x,3%
C=CCn1c(SCc2ccccc2C#N)nnc1-c1cc(Br)ccc1O,u,-29,18µM*,-1%,25µM*
COc1cccc2sc(Nc3nc(-c4cc5ccccc5oc4=O)cs3)nc12,-23,18,u,-6%,u
CC(C)(C)C(=O)Nc1ccc(-c2nc3ccccc3c(=O)o2)cc1,-17,-6,u,5%,u
Cc1ccc(N/N=C(\C#N)C(N)=S)cc1C,x,-6,2.8µM*,-6%,u
O=S(=O)(NC(=S)NC1CCCCC1)c1ccc(Cl)cc1,x,-6,2.2µM*,-1%,5.6µM*
CC(C)(C)OC(=O)C[C@@H]1C/C=C\C[C@H](CC(=O)N[C@@H](CO)Cc2ccccc2)C(=O)N[C@H](C(C)(C)C)COC1=O,6,-5,x,x,x
CC1CCN(C(=S)NC(=O)C2CCCCC2)CC1,-5,-6,13µM*,-5%,u
CSc1ccccc1C(=O)NC1CCCC1,-21,-3,-3%,-20%,-2%
CCN1CCCc2cc(CN(CCN3CCOCC3)C(=S)Nc3cccc(OC)c3)ccc21,-21,u,7.1µM*,5%,-3%[10 µM]
O=C1N/C(=C/c2ccc(N3CCOCC3)o2)C(=O)N1c1ccccc1,-4,-10,5.6µM*,u,1.6µM*
COc1ccc(NC(=S)c2ccc(N(C)C)cc2)cc1,-10,-9,u,4%,21%
CC(=O)Nc1ccc(S(=O)(=O)N(C)c2ccccc2)cc1,4,-1,-5%,7%,-1%
Cc1cc(NC(=S)NC(=O)C2CC2)ccc1Br,4,-3,2.5µM*,-9%,2.5µM*
CCOC(=O)N1CCC(Nc2cc(C)nc3c(-c4ccccc4OC)c(C)nn23)CC1,0,3,u,-4%,-1%
CCCCNC(=S)NNC(=O)C12CC3CC(CC(C3)C1)C2,5,0,14µM*,3%,u
C[C@H](NC(=O)c1[nH]cnc1C(=O)Nc1ccc(CNC(=O)OC(C)(C)C)cc1)C(=O)OC(C)(C)C,2,-4,8.9µM*,2%,u
O=C(NC(=S)Nc1ccc(Cl)cn1)c1cc([N+](=O)[O-])ccc1N1CCOCC1,-10,-23,-17%,2%,-4%
CCCCn1c(N)c(N(CC(C)C)C(=O)C2CC(=O)N(c3ccc(CC)cc3)C2)c(=O)[nH]c1=O (stereo not drawn),4,6,x,x,x
CCn1cc(C(=O)NCC(=O)OC)c2cc(OC)c(OC)cc2c1=O,-1,0,-5%,-3%,-7%
Cc1ccc(-c2nnc(CN3CCCCC3C)o2)cc1 (stereo not drawn),-10,-17,9%,x,-6%
SMILES,CtBP-E1A inh,Six1-Eya2 blk,RORgamma inh,PKM2 act,Gal4-VP16 FLuc
Cc1ccc(Cl)cc1N1CCN(C(=O)Cn2ccc3ccccc3c2=O)CC1,-1,0,32%,-7%,9%
CNC(=S)N1C2CCCC1CC(NC(=O)c1ccc(F)cc1)C2 (stereo not drawn),x,6,-10%,-6%[11.5 µM],-2%
CNC(=O)C(Sc1nc(C)nc2c1oc1ccccc12)C(C)=O (stereo not drawn),5,u,33%,9%,7.1µM*
Cc1ccc(NC(=S)NNC(=O)c2c([N+](=O)[O-])c(C)nn2C)cc1,9,2,13µM*,-4%,-19%
NC(=S)NN=C1c2cc(Cl)ccc2-c2c1cc(Cl)cc2[N+](=O)[O-],-17,-28,x,x,x
CCCCOc1ccc(C(=O)NCC(=O)NCCOc2ccccc2OC)cc1,-10,1,x,x,x
O=C1CSC(=S)N1/N=C/c1ccc(O)c(O)c1O,-94*,-91*,-16%,-29%,-13%
Fc1ccc(NC(=S)N/N=C/c2ccc(F)c(F)c2)cc1,5,-3,0.71µM*,-3%,3.2µM*
Cc1c(NC(=O)c2cccc(NS(C)(=O)=O)c2)c(=O)n(-c2ccccc2)n1C,5,-1,-1%,1%,2%
Cc1nn(C)c(C(=O)NCc2ccc(Cl)cc2)c1Cl,-7,1,u,1%,4µM*
O=C(NC(=S)Nc1ccccc1Br)C1CC1,-11,3,x,x,x
CCn1cc(C(=O)N(C)CC(OC)OC)c(=O)c2cc(S(=O)(=O)N3CCOCC3)ccc21,x,1,-3%,x,2%
Cc1ccccc1CSCC(=O)N/N=C/c1cccs1,-3,-2,18µM*,1%,-25%
COc1ccc(-n2c(=S)[nH]c3c(sc(=S)n3-c3ccccc3)c2=O)c(OC)c1,-11,-12,-21%,-15%,-4%
Fc1cccc(NC(=S)NCc2ccccn2)c1,0,-10,-36%[10 µM],-6%,u
O=C(CSc1nc2ccccc2c(=O)n1CCCN1CCOCC1)NC12CC3CC(CC(C3)C1)C2,x,0,14µM*,-11%,-16%
CC(=O)c1c(C)[nH]c(C(=O)NCc2ccco2)c1C,1,-1,7%,4%,4%
O=C(CCC(=O)OCC(=O)c1ccc(-c2ccccc2)cc1)Nc1cccc2cccnc12,9,8,1.6µM*,-2%,4µM*
CCCCN(Cc1ccco1)S(=O)(=O)c1ccc(-c2ccc(=O)[nH]n2)s1,-11,-8,22%,x,-1%
FC(F)(F)c1cnc(NNC(=S)Nc2ccc(Cl)cc2)c(Cl)c1,-17,-24,5.6µM*,-9%,7.9µM*
Cc1csc(SCC(=O)Nc2ccc(S(=O)(=O)N3CCCC3)cc2)n1,-21,-15,35%,20µM*,-6%
CC(=O)CC1OC(=O)C(Br)=C1NCc1ccccc1 (stereo not drawn),8,-1,u,-2%,20µM*
CN(c1ccc(OC(=O)CN2C(=O)NC3(CCCC3)C2=O)cc1)S(=O)(=O)c1ccccc1,2,8,x,x,x
CC(C)n1nc(C(=O)Nc2nc3ccccc3[nH]2)c2ccccc2c1=O,-21,-15,1.8µM*,10%,u
Oc1c(CN2CCCCC2)ccc2cccnc12,-93*,-80*,x,x,x
NC(Cc1ccc(F)cc1)c1csc(Nc2nccc(C(F)(F)F)n2)n1 (stereo not drawn),-12,-20,x,x,x

# Assay outcomes as filed in PubChem BioAssay.
